CHX counter: Cycloheximide Counterscreen for Small Molecule Inhibitors of Shiga Toxin. AID 2314, 2010. max response, %. cell reporter, cycloheximide protein synthesis inhibition counterscreen. hit rate 12% among 300,000; in the data active means max response mostly above about 13%, no sharp cut-off; inactive means mostly below about 14%; further: read at 38.3 µM for the half of the compounds with a filed dose; 0% is about no effect
Pf growth 48h: Primary qHTS for delayed death inhibitors of the malarial parasite plastid, 48 hour incubation; Potency, µM (series often up to 28.7 µM), inactives show top-dose activity change, negative = inhibition, usual class: inhibitors; hit rate 5.9% among 310,000; P. falciparum luciferase growth in erythrocytes, 48 h; further: potency means the concentration at half of the fitted maximal effect; on the % scale 0 is the no-effect control and ±100 the full control effect
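In quantitative HTS format, infected erythrocytes bearing luciferase-reporter parasites were treated for a single generation at 37 C. Luminescence after adding detection reagent served as the growth measure.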
Shiga toxin inh: A qHTS for Small Molecule Inhibitors of Shiga Toxin. AID 2315, 2010. Vero cells, Shiga toxin protein synthesis inhibition reporter. inhibition, % at 38.7 µM. hit rate 9.2% among 290,000; in the data active means inhibition mostly above about 28%, no sharp cut-off; inactive means mostly below about 43%; further: 0% is about no effect
Lassa entry inh: qHTS for Inhibitors of binding or entry into cells for Lassa Virus | Lassa virus pseudotype entry inhibition, cell reporter | Potency, µM (doses to about 37.9 µM), for the others: at the top dose activity change, negative = inhibition, hits mostly inhibitors | hit rate 1.2% among 300,000 | AID 540256, 2011; calls by dose curve; tested in HEK293 cells; further: potency means the concentration at half of the fitted maximal effect; on the % scale 0 is the no-effect control and ±100 the full control effect; nearly all actives have a fitted effect of over 50% in size
Pf growth 96h: Primary qHTS for delayed death inhibitors of the malarial parasite plastid, 96 hour incubation; P. falciparum luciferase reporter growth, 96 h; Potency, µM (top dose mostly 28.7 µM), for the others: top-dose activity change, negative = inhibition, usual class: inhibitors; AID 504834, 2011; hit rate 6.9% among 320,000; further: potency means the concentration at half of the fitted maximal effect; on the % scale 0 is the no-effect control and ±100 the full control effect
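Two parasite generations (96 h, 37 C, 5% CO2) of compound exposure in infected erythrocytes (0.05% parasitemia, 2% hematocrit). Luciferase-reporter P. falciparum; decreased luminescence indicates inhibited growth, aimed at apicoplast-acting delayed death.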
Marburg entry inh: qHTS for inhibitors of binding or entry into cells for Marburg Virus; hit rate 1.8% among 300,000; Potency, µM (series often up to 37.8 µM), without a hit: at the top dose activity change, negative = inhibition, actives largely listed as inhibitors; Marburg virus pseudotyped entry inhibition, cell reporter; AID 540276, 2011; calls by dose curve; tested in HEK293 cells; further: potency means the concentration at half of the fitted maximal effect; on the % scale 0 is the no-effect control and ±100 the full control effect
Active calls of the source: *; i = inactive; ? = inconclusive; · = not tested or not shown; [ ] = another dose, or the depositor's remark. Compounds with a hit are over-represented: about 19% of the library has one in this group of screens. Unless noted, the call rests on the fitted dose curve; in most records, active means well fitted inhibition curve with a large enough effect; inconclusive means small, poorly fitted or top-dose-only effect, or another doubt; inactive means no such curve, though single readings can be large or run the other way.

SMILES	CHX counter	Pf growth 48h	Shiga toxin inh	Lassa entry inh	Pf growth 96h	Marburg entry inh
C(=N/Nc1nc(-c2ccccc2)cc(-c2ccccc2)n1)/c1cccnc1	61*	?	69*	-17%	-15%	?
O=C(COC(=O)c1cc(S(=O)(=O)N2CCCC2)ccc1O)Nc1ccc(SC(F)F)cc1	·	-1%	·	·	29%	·
O=C(NNC(=O)c1ccccc1F)c1ccc2[nH]c(=O)c(=O)[nH]c2c1	34*	?	41*	·	36%	·
Cc1ccc(NC(=O)CSc2nnc(-c3ccccc3C)o2)cc1C	1	43%	25	?	27%	8%
COc1ccc(CCNC(=O)c2cc(=O)c3cc(C)ccc3o2)cc1	-2	-13%	18	?	-16%	10%[46.1 µM]
Cc1ccc(/C=N/n2cnc3sc(C)c(C)c3c2=O)o1	26*	i	47	-1%	56%	?
Cc1ccc2[nH]c3c(=O)n(Cc4ccncc4)cnc3c2c1	-4	·	-6	4%	-29%	4%
O=C(Nc1ccc(F)cc1)Nc1ccc([N+](=O)[O-])cn1	1	5%	35	-23%	?	0%[46.1 µM]
C#Cc1ccc([C@@H]2C=C(C(=O)N3CCN(Cc4ccc5c(c4)OCO5)CC3)O[C@H](OCCCCO)C2)cc1	2	?	-7	·	12µM*	·
CSc1nc2c(cnn2-c2ccccc2)c(=O)n1N	28*	230%	91*	·	-27%[5.75 µM]	·
O=c1c2ccccc2cnn1-c1ccc2ccccc2c1	33*	296%	98*	10µM*	·	?
CCN(CC)CCn1c(=N)n(CC(O)c2ccc(OC)c(OC)c2)c2ccccc21 (configuration not stated)	-1	9.3µM*	-14	·	4%	·
Cc1cc(C(=O)N/N=C/c2cccc(OC(=O)c3cccc(Br)c3)c2)n[nH]1	15	26%	23*	·	7%	·
Cc1cc2ccccc2n1CCNC(=O)c1cccs1	17*	-74%	32*	·	?	·
C=CCn1c(-c2ccc(OC)cc2)nc2nc3ccccc3nc21	37*	-23%	30	1%	·	?
CC1CCN(CC2C(=O)O[C@@H]3C[C@@]4(C)CCC[C@H](C)C4=C[C@H]23)CC(C)(C)C1 (some centres not stated)	-4	?	-6	-2%[46.1 µM]	?	?
Cc1cc(C(=O)NCc2cccs2)cs1	16	25%	41	3%	·	12%
Cc1cc(NC(=O)c2ccc3c(c2)C(=O)N(C(C)(C)C)C3=O)no1	21*	37%	34	0%[46.1 µM]	?	?
C/C(=N\N=C\c1ccccc1F)c1nnn(-c2nonc2N)c1C	16*	129%	80*	8%	65%	19%
CN(C)S(=O)(=O)N1CCC(Oc2ccc(C(=O)NCc3cnn(C)c3)cc2)CC1	7	-9%	-5	-12%	?	-15%[46.1 µM]
COc1ccccc1N1CCN(c2ncnc3c2c(-c2ccccc2)cn3-c2cccc(Cl)c2)CC1	·	·	·	-15%[46.1 µM]	·	·
N#Cc1cccc(NC(=O)Cn2cnc(S(=O)(=O)N3CCc4ccccc43)c2)c1	-1	-25%	-11	·	4.7µM*	·
CC1CCN(C(=O)c2cc(-c3cccc(Cl)c3)on2)CC1	·	·	·	0%[46.1 µM]	·	?
Cc1ccccc1CSCCNC(=O)c1ccccc1	12	12µM*	12	-1%	0%	20%
CC1CCc2sc(C(=O)N/N=C/c3ccc(O)cc3)cc2C1 (configuration not stated)	45*	-2%	54*	·	45%	·
Cc1ccc2nc(C)c(C(=O)N/N=C/c3ccc(C(=O)O)cc3)cc2c1	-1	81%	-14	3%[46.1 µM]	-3%	-3%
Fc1cccc(/C=N/NC(=S)Nc2ccccc2Cl)c1	36*	101%	31	0%	221%	-7%
CCCCNC(=S)NNC(=O)c1cc(C2CC2)nc2ccccc12	-2	?	-9	6%	40%	11%
CCC1CCCCN1S(=O)(=O)c1ccc2c(c1)CCN2C(=O)C1CCC1 (configuration not stated)	-1	9.3µM*	-15	?	·	?

Screening results from PubChem BioAssay.
